Measurements reported in the supplement of paper PMC12282887.
± gives the standard deviation of the averaged measurements.

Test system: E. coli BW25113 marRABp lux reporter
Test: promoter activity interaction Z-score (Lux/OD deviation from empty-vector control); higher = stronger promoter induction by the compound
Experimental: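 E. coli BW25113 (wild type or ΔmarA/ΔsoxS/Δrob) carrying pTU175 luxCDABE promoter reporters was grown in LB in 384-well plates at 37°C with each of 94 compounds at 4 two-fold concentrations, in biological duplicates. Luminescence and OD600 were read every 30 min for 12 h and integrated as AUC over 8 h (0-8 h WT, 1-9 h mutants). Lux AUC was divided by OD AUC; the interaction score is the residual of a Huber robust fit of each promoter against the empty-vector control, then Z-transformed per promoter.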

Structure (SMILES): COc1cc(Cc2cnc(N)nc2N)cc(OC)c1OC [Trimethoprim]
- promoter activity interaction Z-score (0.073 µg/ml, genetic background: wild type): -0.00717 ± 0.14
- promoter activity interaction Z-score (0.073 µg/ml, genetic background: ΔmarA): 0.354 ± 0.26
- promoter activity interaction Z-score (0.073 µg/ml, genetic background: Δrob): 0.118 ± 0.14
- promoter activity interaction Z-score (0.073 µg/ml, genetic background: ΔsoxS): 0.299 ± 0.38
- promoter activity interaction Z-score (0.15 µg/ml, genetic background: wild type): 1.11 ± 0.81
- promoter activity interaction Z-score (0.15 µg/ml, genetic background: ΔmarA): 1.71 ± 0.26
- promoter activity interaction Z-score (0.15 µg/ml, genetic background: Δrob): 0.43 ± 0.16
- promoter activity interaction Z-score (0.15 µg/ml, genetic background: ΔsoxS): 0.811 ± 0.45
- promoter activity interaction Z-score (0.29 µg/ml, genetic background: wild type): 0.921 ± 0.63
- promoter activity interaction Z-score (0.29 µg/ml, genetic background: ΔmarA): 1.36 ± 0.27
- promoter activity interaction Z-score (0.29 µg/ml, genetic background: Δrob): 0.367 ± 0.12
- promoter activity interaction Z-score (0.29 µg/ml, genetic background: ΔsoxS): 0.729 ± 0.19
- promoter activity interaction Z-score (0.58 µg/ml, genetic background: wild type): 0.146 ± 0.067
- promoter activity interaction Z-score (0.58 µg/ml, genetic background: ΔmarA): 0.423 ± 0.12
- promoter activity interaction Z-score (0.58 µg/ml, genetic background: Δrob): 0.143 ± 0.17
- promoter activity interaction Z-score (0.58 µg/ml, genetic background: ΔsoxS): 0.484 ± 0.068

Structure (SMILES): COc1ccc(CCN(C)CCCC(C#N)(c2ccc(OC)c(OC)c2)C(C)C)cc1OC (configuration not stated) [Verapamil]
- promoter activity interaction Z-score (28.4 µg/ml, genetic background: wild type): 0.257 ± 0.13
- promoter activity interaction Z-score (28.4 µg/ml, genetic background: ΔmarA): 0.21 ± 0.17
- promoter activity interaction Z-score (28.4 µg/ml, genetic background: Δrob): 0.064 ± 0.21
- promoter activity interaction Z-score (28.4 µg/ml, genetic background: ΔsoxS): -0.241 ± 0.54
- promoter activity interaction Z-score (56.8 µg/ml, genetic background: wild type): 0.22 ± 0.12
- promoter activity interaction Z-score (56.8 µg/ml, genetic background: ΔmarA): 0.273 ± 0.099
- promoter activity interaction Z-score (56.8 µg/ml, genetic background: Δrob): 0.311 ± 0.47
- promoter activity interaction Z-score (56.8 µg/ml, genetic background: ΔsoxS): 0.0416 ± 0.54
- promoter activity interaction Z-score (113.7 µg/ml, genetic background: wild type): 0.853 ± 0.13
- promoter activity interaction Z-score (113.7 µg/ml, genetic background: ΔmarA): 0.923 ± 0.54
- promoter activity interaction Z-score (113.7 µg/ml, genetic background: Δrob): 0.659 ± 0.32
- promoter activity interaction Z-score (113.7 µg/ml, genetic background: ΔsoxS): 0.193 ± 0.7
- promoter activity interaction Z-score (227.3 µg/ml, genetic background: wild type): 0.957 ± 0.16
- promoter activity interaction Z-score (227.3 µg/ml, genetic background: ΔmarA): 1.14 ± 0.38
- promoter activity interaction Z-score (227.3 µg/ml, genetic background: Δrob): 0.739 ± 0.49
- promoter activity interaction Z-score (227.3 µg/ml, genetic background: ΔsoxS): 0.385 ± 0.48
